# High-throughput results (PubChem BioAssay)
# Measles CPE = protection of cells from measles virus | 140,000 compounds, 1.5% hits | protection (pct of control), % at 4 µM | AID 841 | Measles virus-infected cells, CPE protection, absorbance; in the data active = protection mostly above about 24%, no sharp cut-off; inactive = mostly below about 26%
# CYP2C19 inhib = human CYP2C19 inhibition; P33261; CYP2C19 Supersomes, luciferin-H EGE luminescence, 30 min; inhibition, % at 5 µM; 96,000 compounds, 21% hits; AID 778;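 active = CYP2C19 inhibition above a set limit at 5 µM in the primary screen, cut at about 50% in these data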;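 also: plate controls were negative control wells for no effect and 2.5 mM tranylcypromine positive control for full effect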
# CYP2C19 activ = cytochrome P450 2C19 (human) activation. 96,000 tested, under 10 active. P33261. activation factor at 5 µM. recombinant CYP2C19, luciferin-H EGE luminescence; stronger effect = higher value; 0 = fully inhibited enzyme, 1 = untreated enzyme;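 active = activation factor of at least 2 at 5 µM in the primary screen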;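 also: 0 = wells with 2.5 mM tranylcypromine and 1 = vehicle-only wells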
# CYP2C9 act = activators of human CYP2C9; P11712; recombinant CYP2C9, luciferin-H conversion, luminescence; stronger effect = higher value; factor 1 = untreated enzyme, 0 = blocked; activation factor at 5 µM; 96,000 compounds, 1.4% hits; AID 1024;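 active = activation factor of 2 or more for CYP2C9 at a 5 µM dose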;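 also: 0 = sulfaphenazole-blocked wells and 1 = vehicle-only wells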
# Target sequence (P11712 whole entry, looked up): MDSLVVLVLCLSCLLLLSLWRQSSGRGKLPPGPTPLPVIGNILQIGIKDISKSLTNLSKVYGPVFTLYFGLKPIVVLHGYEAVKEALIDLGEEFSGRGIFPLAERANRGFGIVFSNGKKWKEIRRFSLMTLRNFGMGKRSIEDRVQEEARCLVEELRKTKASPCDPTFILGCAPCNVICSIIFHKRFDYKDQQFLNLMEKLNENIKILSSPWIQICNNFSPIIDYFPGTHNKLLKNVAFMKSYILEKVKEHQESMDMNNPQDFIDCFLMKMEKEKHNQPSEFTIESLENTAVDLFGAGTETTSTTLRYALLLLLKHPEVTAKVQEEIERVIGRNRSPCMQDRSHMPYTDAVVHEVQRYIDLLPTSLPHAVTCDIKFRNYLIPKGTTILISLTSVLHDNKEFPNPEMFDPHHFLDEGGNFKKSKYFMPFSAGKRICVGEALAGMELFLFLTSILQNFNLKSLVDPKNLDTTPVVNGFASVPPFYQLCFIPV
# CYP2C9 inhib = blocks human cytochrome P450 2C9. P11712. CYP2C9 Supersomes, luciferin-H conversion, luminescence. inhibition, % at 5 µM. 96,000 compounds, 20% hits;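 active = blocking of liver enzyme CYP2C9 beyond about 50% at 5 µM, limit read from the data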
# * = called active by the depositor; / = not tested or not shown. Sampled rows, rich in hits. Any-hit rate of the full collection: about 22%.
SMILES,Measles CPE,CYP2C19 inhib,CYP2C19 activ,CYP2C9 act,CYP2C9 inhib
COc1cccc(-c2cc(C(=O)Nc3cc(OC)c(OC)c(OC)c3)no2)c1,2.9,81.1*,0.2,0.7,30.8
CC1(C)NC(=O)N(CC(O)COC2CCCCC2)C1=O (centres undefined),5.2,82.4*,0.2,0.6,42.5
O=C(COc1ccccc1Cl)NCc1ccncc1,9.1,94.1*,0.1,0.2,77.5*
c1ccc(C2CC(c3cccs3)n3nnnc3N2)cc1 (centres undefined),40.5,83.2*,0.2,0.3,73.6*
CC(C)OCCCNC(=O)c1ccc2c(c1)ncn2C1CCCC1,7.6,/,/,/,/
Cc1ccc(NC(=O)c2cccc(N3C(=O)CCC3=O)c2)nc1,6.3,-23.5,1.2,1,-1.4
COc1ccccc1C(=O)NNC(=S)NC(=O)c1ccco1,12.5,/,/,/,/
CCOC(=O)CC1=NN(c2ccccc2)C(=O)/C1=C\c1ccc(OC)cc1OC,7.1,/,/,/,/
CCOCCSc1nc2c(c(=O)[nH]c(=O)n2C)n1CCCc1ccccc1,2.8,20.8,0.8,0.8,24.4
CCCNC(=O)C(CC)NS(=O)(=O)c1ccc(OC)cc1 (centres undefined),28.9,1.1,1,0.8,16.3
Cc1ccc2nc(-c3cccnc3SCC(=O)N3c4ccccc4CC3C)[nH]c2c1 (centres undefined),5.2,8.2,0.9,0.8,15.5
COc1cc(OC)cc(-c2nnc(SCC(=O)N3CCCc4ccccc43)o2)c1,35.4*,91.6*,0.1,0.8,19.8
Cc1occc1C(=O)N/N=C/c1cnn(C)c1C,4.9,/,/,/,/
O=C(Nc1ccc(-c2nc3c(ccc4ccccc43)o2)cc1)c1ccco1,19.2,15.8,0.8,1.5,-45.2
CC(=O)c1ccc(Nc2nc(=O)c3cccnc3s2)cc1,3.0,25.0,0.8,0.6,41.0
COC(=O)c1cc(OC)c(OC)cc1NC(=S)N1CCN(C)CC1,14.7,64.9*,0.4,1,2.9
CC(=O)c1c(C)[nH]c(C(=O)N2CCN(c3ccc(F)cc3)CC2)c1C,9.1,71.1*,0.3,1,0.5
COc1ccc(-c2cc(N)n(S(=O)(=O)c3c(F)c(F)c(F)c(F)c3F)n2)cc1OC,2.0,58.7*,0.4,0.2,83.0*
CC(C)CCNC(=O)C1CCN(C(=O)N(C)C)CC1,7.7,6.5,0.9,1.1,-12.5
COc1cnc(NS(=O)(=O)c2ccc(N)cc2)nc1,14.4,/,/,/,/
COC(=O)[C@H]1C[C@@H]1[C@H](NS(=O)(=O)c1ccccc1)c1ccccc1,13.3,/,/,/,/
Cc1ccc(N(C(=O)C2CCCO2)C2C=CS(=O)(=O)C2)cc1Cl (centres undefined),4.0,-13.3,1.1,1.1,-8.5
CCOC(=O)C1CCN(c2c(NCc3ccc(C(=O)NC(C)CC)cc3)c(=O)c2=O)CC1 (centres undefined),8.5,11.6,0.9,0.4,58.6*
O=C(O)c1ccc(S(=O)(=O)NC2CCCCC2)cc1,12.3,-11.3,1.1,1.2,-15.3
CCCc1cc(C(=O)NCC(C)C)no1,15.8,33.4,0.7,0.8,15.4
SMILES,Measles CPE,CYP2C19 inhib,CYP2C19 activ,CYP2C9 act,CYP2C9 inhib
CCOC(=O)c1c(NC(=O)c2ccc(Br)o2)sc(C)c1CC,11.7,38.8,0.6,0.7,33.1
O=S(=O)(c1ccccc1)N1CCN(c2ncccn2)CC1,2.3,45.5,0.5,0.4,61.9*
O=C(COC(=O)c1ccccn1)NCc1ccccc1,14.3,68.6*,0.3,1,4.9
CCOC(=O)c1c(C)[nH]c(C(=O)COC(=O)CSCC(=O)N(CC)CC)c1C,13.3,0.9,1,0.6,43.8
COc1cc2c(cc1OC)C(c1cccs1)N(C(=O)C(C)C)CC2 (centres undefined),20.4,62.8*,0.4,0.6,43.6
CC(C)Cc1cc(C(=O)N2CCN(c3ccc(F)cc3)CC2)no1,4.8,75.8*,0.2,0.3,65.0*
CCOC(=O)C1=C(C)NC(SCC(=O)Nc2nc(C)cs2)=C(C#N)C1c1cccs1 (centres undefined),13.0,85.1*,0.1,0,95.8*
CCCc1[nH][nH]c(=O)c1C(c1ccc(Br)cc1)C(C#N)C#N (centres undefined),13.8,43.4,0.6,0.4,61.2*
O=C1NNC(=O)C2C3C=CC(C4CC34)C12 (centres undefined),8.3,3.6,1,1,1.6
CCN(Cc1ccccc1)C(=O)C1CCN(CC2CC=CCC2)CC1 (centres undefined),4.1,/,/,/,/
Cc1ccc(CN2CCN(CC3CC4C=CC3C4)CC2)cc1 (centres undefined),10.7,13.8,0.9,1.1,-5.4
Cc1cc2c3c(c1)C(C)(c1ccccc1)CC(C)(C)N3C(=O)C21C(C#N)=C(N)OC2=C1C(=O)CC(C)(C)C2 (centres undefined),21.1,4.8,1,0.4,59.1*
CCc1c(C(=O)NNC(=S)NCC2CCCO2)csc1C (centres undefined),6.1,/,/,/,/
O=C(OCC(=O)c1ccc(Cl)s1)c1ccc2ccccc2n1,8.1,/,/,/,/
O=C(Nc1cccc(-c2nc3ccccc3[nH]2)c1)c1cccc(NC(=O)c2ccco2)c1,6.1,53.8*,0.5,0.3,70.2*
CN(C)S(=O)(=O)c1ccc(-c2csnn2)s1,10.6,36.7,0.6,1.5,-45.1
COc1ccc(/C=C/C(=O)c2ccc(Cl)s2)cc1O,11.9,53.9*,0.5,0.4,58.7*
Cc1cc(C(=O)NNC(=S)NCC2CCCO2)cs1 (centres undefined),2.0,51.5*,0.5,1.2,-20.7
Cc1ccc(N2CCN(c3ccc(C)cc3)C2c2cccnc2)cc1,9.9,76.5*,0.2,0.7,34.5
COC(=O)Sc1nc(N2CCOCC2)c2c(c1C#N)CC(C)(C)OC2,25.0,62.5*,0.4,0.2,83.0*
COc1ccc(Cn2cnc3c(NS(C)(=O)=O)c(C)c(C)cc32)cc1,8.5,65.1*,0.3,0.7,28.7
CCn1c2ccccc2c2cc(N=C3SC(CC(=O)Nc4ccccc4OC)C(=O)N3CCOC)ccc21 (centres undefined),6.6,/,/,/,/
COC(=O)CN1C(=S)N(Cc2ccccc2)C(=O)C1CC(=O)Nc1ccc(Br)cc1 (centres undefined),8.9,11.9,0.9,0.7,28.4
COc1ccc(-n2nc(C(=O)Nc3nc4ccc(OC)cc4s3)c3ccccc3c2=O)cc1,6.1,/,/,/,/
O=C(CSCc1ccccc1)Nc1cccc(F)c1,1.0,/,/,/,/
CCOC(=O)N1CCN(C(=S)Nc2ccc(C)cc2)CC1,16.7,/,/,/,/
CSc1nc(Cl)c(Cc2ccc(OC(C)C)cc2)c(N2CCOCC2)n1,13.8,45.0,0.6,0.4,61.8*
O=C(COc1ccccc1)Nc1cccc(-c2nnc(-c3ccccc3)o2)c1,/,35.2,0.6,0.5,52.8*
O=C(Nc1ccccc1)OCc1ccccn1,5.4,51.2*,0.5,0.9,9.2
COc1ccc(C)cc1NC(=O)c1ccc(N(C)S(C)(=O)=O)cc1,7.3,31.7,0.7,2.5*,-146.6
